High-throughput results from PubChem BioAssay.
Cruzain noTriton: qHTS Assay for Promiscuous and Specific Inhibitors of Cruzain (without detergent); 2.3% of 200,000 active; AID 1476, 2009; Cruzipain (Trypanosoma cruzi), P25779; Potency, µM, inactives show max response, negative = inhibition, actives largely listed as inhibitors; purified cruzain, Z-FR-AMC fluorescence, no detergent;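 further: plate controls were enzyme without inhibitor for no effect and buffer without enzyme for full effect; nearly all actives have a fitted effect of over 40% in size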
Target sequence (P25779 123-467 limits assumed): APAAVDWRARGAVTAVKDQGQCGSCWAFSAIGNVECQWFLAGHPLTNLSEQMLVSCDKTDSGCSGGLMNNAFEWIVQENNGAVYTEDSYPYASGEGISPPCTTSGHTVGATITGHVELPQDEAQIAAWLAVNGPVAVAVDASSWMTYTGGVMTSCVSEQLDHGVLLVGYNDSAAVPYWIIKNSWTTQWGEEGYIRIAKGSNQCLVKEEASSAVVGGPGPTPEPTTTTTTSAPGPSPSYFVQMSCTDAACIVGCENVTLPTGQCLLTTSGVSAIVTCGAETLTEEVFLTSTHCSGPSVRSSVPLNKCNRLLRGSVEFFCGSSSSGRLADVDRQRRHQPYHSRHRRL
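Detergent-free condition (0.00005% Triton X-100) in acetate buffer pH 5.5 with DTT. 1.5 nM enzyme and compound were pre-mixed 15 min, then 2 uM Z-FR-AMC substrate added; reaction progress from fluorescence change between first and third reads (60 s).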
Cruzain Triton: qHTS Assay for Promiscuous and Specific Inhibitors of Cruzain (with detergent) | Cruzipain (Trypanosoma cruzi), P25779 | 0.43% of 200,000 active | AID 1478, 2009 | purified cruzain, Z-FR-AMC fluorescence, 0.01% Triton | Potency, µM, for inactives: max response, negative = inhibition, hits mostly inhibitors;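 further: plate controls were neutral wells for no effect and buffer without enzyme for full effect; nearly all actives have a fitted effect of over 40% in size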
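Cysteine protease activity tested under reducing, mildly acidic conditions (100 mM sodium acetate pH 5.5, 5 mM DTT) plus 0.01% Triton X-100. Cruzain 1.5 nM; substrate Z-FR-AMC 2 uM; 15 min compound preincubation at room temperature.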
* hit, by the source's call; ? = inconclusive. This is a sample that favours compounds with a hit; in the whole collection about 2.5% have one here. The call rests on the fitted dose curve; in most records, active means well fitted curve in the direction sought with a large enough effect; inconclusive means small, poorly fitted or top-dose-only effect, or another doubt; inactive means no such curve, though single readings can be large; an effect the other way counts as inactive or inconclusive. Potency means the concentration at half of the fitted maximal effect.

SMILES	Cruzain noTriton	Cruzain Triton
Cc1ccc(-c2nc(S(=O)(=O)c3ccc(C)cc3)c(SCC(=O)c3ccccc3)o2)cc1	15.8µM*	-5.3%
COC(=O)c1ccc(COC(=O)c2ccc(CS(=O)(=O)c3ccc(C)cc3)cc2)cc1	25.1µM*	-1.8%
Cc1cc(C)cc(NC(=O)Cn2nnc(-c3ccccc3F)n2)c1	-16.5%	-1.3%
O=C(Cn1c(=O)n(Cc2ccco2)c(=O)c2c3c(sc21)CCCCC3)Nc1ccccc1	?	28.2µM*
COc1ccc(C(C(=O)NC2CCCC2)N(C(=O)c2snc(-c3ccc(F)cc3)c2N)c2ccccc2)cc1 (configuration not stated)	7.94µM*	7.1%
COc1cccc(NS(=O)(=O)c2ccc3[nH]cc(C(=O)NC4CC4)c(=O)c3c2)c1	-4.9%	-9.6%
Cn1c(=O)c(-c2ccc(F)cc2)nc2cncnc21	-2.8%	-1.6%
COc1cccc(CNC(=O)Nc2cc(C(=O)NCc3cccc(F)c3)ccc2N2CCCC2)c1	23.7%	-5.6%
COc1ccc(NC(=O)c2c(NCc3cccc(OC)c3)sc3c2CCC3)cc1	-7.2%	-1.1%
Cc1c(N=C=O)cccc1N=C=O	-13.8%	-8.9%
CCC(=O)Nc1nnc(SCC(=O)c2ccc3c(c2)Cc2ccccc2-3)s1	20µM*	4.8%
CCOC(=O)c1ccc(N2CCN(c3ccccc3F)CC2)c(NC(=O)Nc2ccccc2)c1	?	-2.7%
CC(=O)c1cccc(NC(=O)Cn2cc(C(=O)c3cccc(Cl)c3)c(=O)c3ccc(C)nc32)c1	-19.5%	-7.3%
COc1ccc(-c2nc3sc(CCNS(=O)(=O)c4c(C)cc(C)cc4C)c(C)n3n2)cc1	?	-4.0%
CCOC(=O)C1=C(O)C(=O)N(c2ccc(S(N)(=O)=O)cc2)C1c1ccc(OC)cc1 (configuration not stated)	-0.7%	1.0%
Cc1ccc(C(=O)NCC(=O)OCc2cc(=O)n3nc(C4CCCCC4)sc3n2)cc1	9.1%	-2.5%
COc1ccc(OC)c(-c2ccc(C(=O)O)o2)c1	5.6%	-25.9%
CCc1nnc(NS(=O)(=O)c2ccc(NC(=S)NC(=O)/C=C/c3ccc(C(C)C)cc3)cc2)s1	?	14.1µM*
Cc1cccc(CC(=O)NC2CC(=O)N(c3ccccc3)C2)c1 (configuration not stated)	1.3%	1.0%
COc1ccc([C@@H]2CC(=O)c3c(O)cc(O[C@H]4O[C@@H](CO[C@H]5O[C@@H](C)[C@@H](O)[C@@H](O)[C@@H]5O)[C@@H](O)[C@@H](O)[C@@H]4O)cc3O2)cc1O	-6.4%	-3.9%
CN(C)S(=O)(=O)c1cccc(NC(=S)N/N=C/C(c2ccccc2)c2ccccc2)c1	31.6µM*	-4.8%
COC(=O)c1cccc(C23CC4(C2)[C@H](CN(Cc2ccc(-c5ccccc5)cc2)[C@@H]4c2ccccc2)C3c2ccc(C(F)(F)F)cc2)c1 (some centres not stated)	25.1µM*	-1.9%
O=C(Nc1cccc(C(F)(F)F)c1)c1cc(S(=O)(=O)N2CCCCC2)ccc1N1CCOCC1	?	-11.6%
CCOc1ccc(N(C)C(=O)c2oc(=O)c3ccccc3c2-c2ccccc2)cc1	7.1%	-2.5%
O=C(Nc1ccc(NC(=O)C23CC4CC(CC(C4)C2)C3)cc1)c1cc(F)c(F)cc1Cl	25.1µM*	6.3%
SMILES	Cruzain noTriton	Cruzain Triton
O=C(O)c1ccc(S(=O)(=O)c2ccccc2)cc1	-5.5%	2.3%
N#Cc1ccccc1OCC(=O)N1CCN(c2ccccc2)CC1	-12.2%	-1.9%
COc1ccc2[nH]cc(CCNc3cc(-c4ccccc4C(F)(F)F)ncn3)c2c1	-8.7%	-4.8%
CSc1ccc(CCNC(=O)c2cc3cc(S(=O)(=O)N4CCCCC4)ccc3n2C)cc1	?	1.8%
O=C(Nc1ccc(S(=O)(=O)N2CCCC2)cc1)C1COc2ccccc2O1 (configuration not stated)	0.5%	-5.1%
Cc1[nH]n(C(N)=S)c(=O)c1C(c1ccccc1)C(C#N)C#N (configuration not stated)	19.7%	1.0%
Cc1c(Cl)cccc1-c1ccc(C(=O)Nc2ccc(F)cc2)o1	6.3%	-9.5%
Cc1c(Cc2ccc3c(c2)OCO3)sc(NC(=O)c2ccc3ccccc3c2)c1C(N)=O	10µM*	-1.5%
CCc1nonc1NC(=O)c1oc2cc(C)c(C)cc2c1C	0.2%	0.7%
c1ccc(N/N=C(\Cc2nc3ccccc3[nH]2)c2ccccc2)cc1	-27.5%	-16.0%
O=C(Cc1ccccc1)NC(=S)Nc1cc(C(F)(F)F)ccc1Cl	-3.6%	-1.2%
Cc1cc(Oc2ccc(-c3nnc(-c4ccccc4)o3)cc2[N+](=O)[O-])ccc1Cl	12.6µM*	0.1%
CCCCCCNC(=O)c1c(O)c2ccccc2[nH]c1=O	25.1µM*	-0.4%
COc1cc(C)ccc1OCCSc1nc2ccc(NC(=O)c3cccs3)cc2s1	?	-4.0%
O=C(Nc1ccccc1)c1nc[nH]c1C(=O)O	10.3%	0.6%
CCCCC(=O)Nc1nc(C)c(-c2csc(Nc3cc(OC)ccc3OC)n2)s1	?	-1.8%
CC1=C(C(=O)OC2CCCC2)C(c2c(F)cccc2Cl)CC(=O)N1 (configuration not stated)	-7.2%	-6.0%
N#CC1=C(N)Nc2nc3ccccc3n2C1c1ccc(Cl)cc1 (configuration not stated)	31.6µM*	-1.2%
O=C(CSc1nc2ccccc2[nH]1)c1ccc(Cl)s1	10µM*	-4.2%
CCCOc1ccc(NC(=O)CC2C(=O)N(c3ccccc3)C(=O)N2Cc2ccc(F)cc2)cc1 (configuration not stated)	7.0%	-9.7%
CCc1nnc(NC(=O)c2ccc(N3C(=O)CCC3=O)cc2)s1	-2.3%	-8.4%
COCCCN=C1NN=C(c2cc(C)n(-c3ccccc3)c2C)CS1	-4.6%	-6.9%
COc1ccc(S(=O)(=O)c2c(Nc3ccc(F)cc3)sc(C(=O)c3ccc4c(c3)OCO4)c2N)cc1	?	-2.1%
CCCCCCCCOC(=O)C(NC(=O)CCC(=O)Nc1ccc(S(N)(=O)=O)cc1)C(O)c1ccccc1 (configuration not stated)	7.94µM*	2.9%
O=C(CCN1CCc2ccccc2C(c2ccccc2)C1)c1ccc2c(c1)OCCO2 (configuration not stated)	15.8µM*	28.2µM*
SMILES	Cruzain noTriton	Cruzain Triton
COc1cc(NC(=O)c2ccc3oc(=O)c(S(=O)(=O)c4ccccc4)cc3c2)cc(OC)c1	2.8%	1.1%
Cc1ccc(Sc2c(C)nn(C(=O)COc3ccccc3Br)c2C)cc1	9.3%	-2.9%
CCC(C)Sc1nc2c(cnn2-c2ccccc2)c(=O)[nH]1 (configuration not stated)	5.3%	2.1%
COc1ccccc1C(=O)Nc1ccccc1OCc1cc(=O)n2c(C)csc2n1	1.9%	0.5%
Cc1nn(-c2ccccc2)c(N2CCCC2)c1/C=N/NC(=O)c1cccc(S(=O)(=O)Nc2ccc(Cl)cc2)c1	?	-6.4%
COC(=O)c1c(NC(=O)c2c(-c3ccccc3Cl)noc2C)sc2c1CCC2	12.6µM*	-4.6%
O=C(O)CCC[C@H](O)\C=C/C=C/C=C/[C@H](O)C/C=C\CCCCCO	-10.0%	4.6%
Clc1ccc(OCCSCc2nc3ccccc3[nH]2)cc1	25.1µM*	?
